Common to all, as to test: PBM; 200 nM protein, PBS
Common to all, as to details: dsDNA, one strand shown

The target in assay [1] is T1, SIX6 (Homo sapiens, UniProt O95475 114-200, L167I).
T1 sequence: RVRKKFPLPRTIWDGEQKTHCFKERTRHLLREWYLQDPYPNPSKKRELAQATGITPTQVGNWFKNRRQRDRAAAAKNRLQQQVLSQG

Assay [2] addresses T2, SIX6 (Homo sapiens, UniProt O95475 114-200, L143V).
T2 sequence: T1 sequence with L30V, I54L

Assay [3] deals with T3, SIX6 (Homo sapiens, UniProt O95475 114-200, H141N).
T3 sequence: T1 sequence with H28N, I54L

The target of assay [4] is T4, SIX6 (Homo sapiens, UniProt O95475 114-200, T165P).
T4 sequence: T1 sequence with T52P, I54L

For assay [5], the target named is T5, SIX6 (Homo sapiens, UniProt O95475 114-200, L167M).
T5 sequence: T1 sequence with I54M

Assay [6] deals with T6, SIX6 (Homo sapiens, UniProt O95475 114-200, L143M).
T6 sequence: T1 sequence with L30M, I54L

In assay [7] the target is T7, SIX6 (Homo sapiens, UniProt O95475 114-200, L143I).
T7 sequence: T1 sequence with L30I, I54L

The target of assay [8] is T8, SIX6 (Homo sapiens, UniProt O95475 114-200, T165G).
T8 sequence: T1 sequence with T52G, I54L

Assay [9] deals with T9, SIX6 (Homo sapiens, UniProt O95475 114-200, T139Q).
T9 sequence: T1 sequence with T26Q, I54L

Assay [10] has as its target T10, SIX6 (Homo sapiens, UniProt O95475 114-200, T165A).
T10 sequence: T1 sequence with T52A, I54L

Assay [11] concerns the target T11, SIX6 (Homo sapiens, UniProt O95475 114-200, L167V).
T11 sequence: T1 sequence with I54V

For assay [12], the target named is T12, SIX6 (Homo sapiens, UniProt O95475 114-200).
T12 sequence: T1 sequence with I54L

In assay [13] the target is T13, SIX6 (Homo sapiens, UniProt O95475 114-200, T165I).
T13 sequence: T1 sequence with T52I, I54L

Substitutions are numbered along the chain they refer to.

Turning to CGCGCTCC, the binding signal is 8.99 upbm affinity estimate (log intensity, higher = more binding, comparable within an allelic series) with SIX6 [1]; 8.9 upbm affinity estimate (log intensity, higher = more binding, comparable within an allelic series) with SIX6 [2]; 8.83 upbm affinity estimate (log intensity, higher = more binding, comparable within an allelic series) with SIX6 [3]; 9.01 upbm affinity estimate (log intensity, higher = more binding, comparable within an allelic series) in the assay with SIX6 [4]; 8.97 upbm affinity estimate (log intensity, higher = more binding, comparable within an allelic series) with SIX6 [5]; 9.06 upbm affinity estimate (log intensity, higher = more binding, comparable within an allelic series) in the assay with SIX6 [6]. For the same sequence, the binding signal with SIX6 [7] is 8.97 upbm affinity estimate (log intensity, higher = more binding, comparable within an allelic series); in the assay with SIX6 [8] it was 8.86 upbm affinity estimate (log intensity, higher = more binding, comparable within an allelic series); in the assay with SIX6 [9] it was 9.04 upbm affinity estimate (log intensity, higher = more binding, comparable within an allelic series); with SIX6 [10], 8.97 upbm affinity estimate (log intensity, higher = more binding, comparable within an allelic series); with SIX6 [11], 8.93 upbm affinity estimate (log intensity, higher = more binding, comparable within an allelic series); with SIX6 [12] it was 8.91 upbm affinity estimate (log intensity, higher = more binding, comparable within an allelic series). Besides, in the assay with SIX6 [13], the binding signal is 8.89 upbm affinity estimate (log intensity, higher = more binding, comparable within an allelic series).
As for GTGATATA, the binding signal with SIX6 [1] was 11.3 upbm affinity estimate (log intensity, higher = more binding, comparable within an allelic series); in the assay with SIX6 [2], 10.5 upbm affinity estimate (log intensity, higher = more binding, comparable within an allelic series); with SIX6 [3], 11.3 upbm affinity estimate (log intensity, higher = more binding, comparable within an allelic series); with SIX6 [4], 9.96 upbm affinity estimate (log intensity, higher = more binding, comparable within an allelic series); in the assay with SIX6 [5] it was 11 upbm affinity estimate (log intensity, higher = more binding, comparable within an allelic series); with SIX6 [6] it was 10.9 upbm affinity estimate (log intensity, higher = more binding, comparable within an allelic series). The binding signal with SIX6 [7] was 10.4 upbm affinity estimate (log intensity, higher = more binding, comparable within an allelic series); with SIX6 [8], 11.3 upbm affinity estimate (log intensity, higher = more binding, comparable within an allelic series); with SIX6 [9], 11.1 upbm affinity estimate (log intensity, higher = more binding, comparable within an allelic series); with SIX6 [10] it was 11.3 upbm affinity estimate (log intensity, higher = more binding, comparable within an allelic series); with SIX6 [11], 11.1 upbm affinity estimate (log intensity, higher = more binding, comparable within an allelic series); with SIX6 [12], 11.1 upbm affinity estimate (log intensity, higher = more binding, comparable within an allelic series). For the same sequence, in the assay with SIX6 [13], the binding signal is 11.2 upbm affinity estimate (log intensity, higher = more binding, comparable within an allelic series).
As to ATGTATCA, the binding signal in the assay with SIX6 [1] is 11.4 upbm affinity estimate (log intensity, higher = more binding, comparable within an allelic series); with SIX6 [2], 10.6 upbm affinity estimate (log intensity, higher = more binding, comparable within an allelic series); with SIX6 [3], 11.5 upbm affinity estimate (log intensity, higher = more binding, comparable within an allelic series); with SIX6 [4] it was 10.1 upbm affinity estimate (log intensity, higher = more binding, comparable within an allelic series); with SIX6 [5] it was 11 upbm affinity estimate (log intensity, higher = more binding, comparable within an allelic series); with SIX6 [6], 11.2 upbm affinity estimate (log intensity, higher = more binding, comparable within an allelic series). The binding signal was 10.6 upbm affinity estimate (log intensity, higher = more binding, comparable within an allelic series) in the assay with SIX6 [7]; 11.5 upbm affinity estimate (log intensity, higher = more binding, comparable within an allelic series) with SIX6 [8]; 11.3 upbm affinity estimate (log intensity, higher = more binding, comparable within an allelic series) with SIX6 [9]; 11.4 upbm affinity estimate (log intensity, higher = more binding, comparable within an allelic series) with SIX6 [10]; 11.2 upbm affinity estimate (log intensity, higher = more binding, comparable within an allelic series) with SIX6 [11]; 11.2 upbm affinity estimate (log intensity, higher = more binding, comparable within an allelic series) with SIX6 [12]. In the assay with SIX6 [13], the binding signal was 11.3 upbm affinity estimate (log intensity, higher = more binding, comparable within an allelic series).
Turning to CGATATCC, the binding signal with SIX6 [1] was 11.1 upbm affinity estimate (log intensity, higher = more binding, comparable within an allelic series); with SIX6 [2] it was 10.2 upbm affinity estimate (log intensity, higher = more binding, comparable within an allelic series); with SIX6 [3], 11.1 upbm affinity estimate (log intensity, higher = more binding, comparable within an allelic series); with SIX6 [4], 9.62 upbm affinity estimate (log intensity, higher = more binding, comparable within an allelic series); with SIX6 [5], 10.6 upbm affinity estimate (log intensity, higher = more binding, comparable within an allelic series); with SIX6 [6], 10.9 upbm affinity estimate (log intensity, higher = more binding, comparable within an allelic series). The binding signal in the assay with SIX6 [7] is 10.3 upbm affinity estimate (log intensity, higher = more binding, comparable within an allelic series); with SIX6 [8], 11.1 upbm affinity estimate (log intensity, higher = more binding, comparable within an allelic series); with SIX6 [9] it was 11.2 upbm affinity estimate (log intensity, higher = more binding, comparable within an allelic series); with SIX6 [10] it was 11 upbm affinity estimate (log intensity, higher = more binding, comparable within an allelic series); with SIX6 [11], 10.9 upbm affinity estimate (log intensity, higher = more binding, comparable within an allelic series); with SIX6 [12], 11 upbm affinity estimate (log intensity, higher = more binding, comparable within an allelic series). For the same sequence, in the assay with SIX6 [13], the binding signal is 10.9 upbm affinity estimate (log intensity, higher = more binding, comparable within an allelic series).
With GATATCCC, the binding signal is 11.1 upbm affinity estimate (log intensity, higher = more binding, comparable within an allelic series) with SIX6 [1]; 10.2 upbm affinity estimate (log intensity, higher = more binding, comparable within an allelic series) in the assay with SIX6 [2]; 11.1 upbm affinity estimate (log intensity, higher = more binding, comparable within an allelic series) with SIX6 [3]; 9.49 upbm affinity estimate (log intensity, higher = more binding, comparable within an allelic series) with SIX6 [4]; 10.8 upbm affinity estimate (log intensity, higher = more binding, comparable within an allelic series) with SIX6 [5]; 11 upbm affinity estimate (log intensity, higher = more binding, comparable within an allelic series) with SIX6 [6]. In addition, the binding signal is 10.2 upbm affinity estimate (log intensity, higher = more binding, comparable within an allelic series) with SIX6 [7]; 11.2 upbm affinity estimate (log intensity, higher = more binding, comparable within an allelic series) in the assay with SIX6 [8]; 11.1 upbm affinity estimate (log intensity, higher = more binding, comparable within an allelic series) with SIX6 [9]; 11 upbm affinity estimate (log intensity, higher = more binding, comparable within an allelic series) in the assay with SIX6 [10]; 11 upbm affinity estimate (log intensity, higher = more binding, comparable within an allelic series) in the assay with SIX6 [11]; 11 upbm affinity estimate (log intensity, higher = more binding, comparable within an allelic series) in the assay with SIX6 [12]. In addition, the binding signal in the assay with SIX6 [13] was 11 upbm affinity estimate (log intensity, higher = more binding, comparable within an allelic series).
In the case of AGTGATAC, the binding signal with SIX6 [1] was 11.6 upbm affinity estimate (log intensity, higher = more binding, comparable within an allelic series); with SIX6 [2], 10.5 upbm affinity estimate (log intensity, higher = more binding, comparable within an allelic series); with SIX6 [3], 11.5 upbm affinity estimate (log intensity, higher = more binding, comparable within an allelic series); with SIX6 [4], 9.81 upbm affinity estimate (log intensity, higher = more binding, comparable within an allelic series); in the assay with SIX6 [5], 10.9 upbm affinity estimate (log intensity, higher = more binding, comparable within an allelic series); with SIX6 [6] it was 11.2 upbm affinity estimate (log intensity, higher = more binding, comparable within an allelic series). For the same sequence, the binding signal in the assay with SIX6 [7] is 10.5 upbm affinity estimate (log intensity, higher = more binding, comparable within an allelic series); with SIX6 [8], 11.6 upbm affinity estimate (log intensity, higher = more binding, comparable within an allelic series); with SIX6 [9] it was 11.5 upbm affinity estimate (log intensity, higher = more binding, comparable within an allelic series); in the assay with SIX6 [10], 11.5 upbm affinity estimate (log intensity, higher = more binding, comparable within an allelic series); with SIX6 [11] it was 11.4 upbm affinity estimate (log intensity, higher = more binding, comparable within an allelic series); with SIX6 [12], 11.2 upbm affinity estimate (log intensity, higher = more binding, comparable within an allelic series). In addition, the binding signal with SIX6 [13] is 11.4 upbm affinity estimate (log intensity, higher = more binding, comparable within an allelic series).

(Values after paper PMC11006913.)
